SMILES strings stand for the structures. Inconclusive results are not listed. A structure can be active in one record and inactive in another. The source made the active and inactive calls. Unless noted, calls come from the whole dose curve.

Test [1] is described as follows: Nuclear factor erythroid 2-related factor 2/antioxidant responsive element (Nrf2/ARE) small molecule agonists: qHTS cell viability counter screen in human keratinocytes (AID 1919968; active = well fitted curve in the direction sought with a large enough effect in the repeat runs; an effect the other way counts as inactive or inconclusive; note: nearly all actives have a fitted effect of over 55% in size; note: potency is the fitted concentration of half-maximal effect). In outline: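 Seed 1,500 KeratinoSens cells per well, then incubate 5 h at 37 C/5% CO2. Add compounds in DMSO and incubate 23 h. Add CellTiter-Fluor, wait 1 h and read fluorescence.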
In general terms: In qHTS, concentration-response curves come from the screen itself.

The nature of test [2]: Nuclear factor erythroid 2-related factor 2/antioxidant responsive element (Nrf2/ARE) small molecule agonists: luciferase reporter gene qHTS assay in human keratinocytes (AID 1919969; note: nearly all actives have a fitted effect of over 35% in size). (In general: A reporter such as luciferase makes a cellular process visible.)
Test [3] concerns the target KiSS-1 receptor (Homo sapiens) (UniProt Q969F8). As to the kind of experiment: Human kisspeptin (KISS1R) small molecule agonists, calcium flux assay in KISS1R-HEK293 cells (AID 1920064; active = well fitted curve in the direction sought with a large enough effect in the repeat runs; an effect the other way counts as inactive or inconclusive). In outline: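 Cells plated and incubated 18 h; dye added, 1 h at 37 C; compounds in DMSO pinned in; signal read at 480/540 nm every second for 3 min. Each compound tested at 15 concentrations in triplicate.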
For orientation: Calcium flux is commonly read through the fluorescence of an indicator in the cells.

A short description of test [4]: G protein-coupled receptor (GPCR) small molecule agonists, calcium flux assay: HEK293 wild type cell line counter screen (AID 1920065). In outline: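 Counter-screen of the Tox21 10K library for non-specific calcium release: dye-loaded cells received compounds in DMSO and were monitored by kinetic fluorescence (480/540 nm, 3 min). Fifteen concentrations, run in triplicate.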

Test [5] in a line: p53 small molecule agonists, cell-based qHTS assay with human liver microsomes (AID 1963577). In outline: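 Fluorescence of the beta-lactamase reporter in p53RE-bla cells, detected with LiveBLAzer substrate (2 h, room temperature, dark), served as the read-out after 16 h compound exposure at 37 C with human liver microsomes and NADPH, each 0.5 mg/mL final.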
Test [6] is described as follows: p53 small molecule agonists, cell-based qHTS assay with rat liver microsomes (AID 1963578). The method in brief:
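Cells carrying a p53 response element–beta-lactamase reporter were plated and rested 5 h, then dosed with compound in DMSO plus rat liver microsomes and NADPH, each at 0.5 mg/mL final. After 16 h at 37 C, LiveBLAzer substrate was added for 2 h.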

The nature of test [7]: p53 small molecule agonists, cell-based qHTS assay with human liver microsomes: qHTS cell viability counter screen (AID 1963579). Note: nearly all actives have a fitted effect of over 45% in size. The method in brief: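 Cytotoxicity counter screen: p53RE-bla, 4,000 cells/well; 5 h settle, 37 C/5% CO2; cpd + HLM 0.5 mg/mL + NADPH 0.5 mg/mL (final); 16 h, 37 C; CellTiter-Glo, 30 min RT, luminescence.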
The nature of test [8]: p53 small molecule agonists, cell-based qHTS assay: qHTS cell viability counter screen (AID 1963581). Note: nearly all actives have a fitted effect of over 45% in size. The method in brief:
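Cells: HCT-116 with p53 response element-driven beta-lactamase. Treatment: 16 h, 37 C, compounds in DMSO. Read: CellTiter-Glo luminescence after 30 min RT.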

The nature of test [9]: p53 small molecule agonists, cell-based qHTS assay (AID 1963582; active = well fitted activation curve with a large enough effect in the signal ratio in the repeat runs, not every such curve was filed as active; the % refers to the signal ratio). The method in brief:
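Quantitative HTS in p53RE-bla cells: after a 5 h settling period, compounds delivered in DMSO were left on cells for 16 h at 37 C, and reporter induction was measured as fluorescence following 2 h substrate loading.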

The target of test [10] is 5-hydroxytryptamine receptor 2A (Homo sapiens) (UniProt P28223). In words: 5-hydroxytryptamine receptor 2A (HTR2A) small molecule antagonists, cell-based qHTS assay (AID 1963586). Note: nearly all actives have a fitted effect of over 45% in size. In outline: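 Antagonist-mode intracellular calcium assay: DOI (4 nM) added after 5 min compound pre-incubation at room temperature to dye-loaded HTR2A-CHO cells. Fluorescence followed for 3 min, sampled every second.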
Sequence of 5-hydroxytryptamine receptor 2A (Homo sapiens) (P28223 whole entry, looked up): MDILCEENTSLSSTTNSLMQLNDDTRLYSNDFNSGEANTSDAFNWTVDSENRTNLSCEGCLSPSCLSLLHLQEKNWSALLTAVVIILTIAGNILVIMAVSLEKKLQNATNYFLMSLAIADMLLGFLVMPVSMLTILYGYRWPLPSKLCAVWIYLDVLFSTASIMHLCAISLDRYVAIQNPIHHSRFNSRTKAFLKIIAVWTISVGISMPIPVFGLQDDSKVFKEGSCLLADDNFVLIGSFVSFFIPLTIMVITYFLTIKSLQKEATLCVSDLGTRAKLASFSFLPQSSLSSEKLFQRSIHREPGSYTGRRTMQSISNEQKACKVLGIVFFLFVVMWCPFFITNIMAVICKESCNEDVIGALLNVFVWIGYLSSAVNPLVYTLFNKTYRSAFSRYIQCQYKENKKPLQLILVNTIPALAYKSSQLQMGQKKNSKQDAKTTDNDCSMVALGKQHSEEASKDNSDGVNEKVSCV

For test [11] the target is unchanged. In words: 5-hydroxytryptamine receptor 2A (HTR2A) small molecule agonists, cell-based qHTS assay (AID 1963587). Note: nearly all actives have a fitted effect of over 30% in size. The method in brief:
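Kinetic calcium-flux fluorescence (2 min, 1 sec intervals) after compound addition in agonist mode. HTR2A-CHO cells were cultured 18 h, then dye-loaded 1 h at 37 C.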

Test [12] addresses Muscarinic acetylcholine receptor M1 (Homo sapiens) (UniProt P11229). As to the kind of experiment: Cholinergic receptor muscarinic 1 (CHRM1) small molecule antagonists, cell-based qHTS assay (AID 1963588). Note: nearly all actives have a fitted effect of over 40% in size. Note: potency is the fitted concentration of half-maximal effect. The method in brief: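 CHRM1-CHO calcium-flux assay, antagonist mode. Cells were seeded 18 h, dye-loaded 1 h at 37 C and given compound for 5 min at RT, then acetylcholine was added at 50nM. FDSS fluorescence was read 3 min; 15 concentrations, three runs.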

Test [13] has the same target. As to the kind of experiment: Cholinergic receptor muscarinic 1 (CHRM1) small molecule agonists, cell-based qHTS assay (AID 1963589). Note: nearly all actives have a fitted effect of over 35% in size. In outline:
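Agonist-mode qHTS in CHO cells stably carrying human muscarinic M1. Intracellular calcium is tracked by fluorescence every second after compound transfer; each compound runs at 15 concentrations in three independent runs.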

Test [14] in a line: cAMP Responsive Elements (CRE) small molecule agonists, cell-based qHTS assay (AID 1963590). In outline:
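Agonist mode qHTS in CRE-bla HEK 293T cells: compounds dosed from DMSO for 3 h at 37 C/5% CO2, followed by LiveBLAzer B/G FRET substrate for 2 h at room temperature.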

A short description of test [15]: cAMP Responsive Elements (CRE) small molecule antagonists, cell-based qHTS assay (AID 1963591; active = well fitted inhibition curve with a large enough effect in the signal ratio in the repeat runs, not every such curve was filed as active; the % refers to the signal ratio). The method in brief: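 Antagonist mode: test compounds are co-incubated with the adenylyl cyclase activator NKH477 (0.25 uM final) on CRE-bla HEK293T cells for 3 h at 37 °C, followed by LiveBLAzer substrate loading.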
For test [16], the target named is Beta-2 adrenergic receptor (Homo sapiens) (UniProt P07550). As to the kind of experiment: Adrenergic beta2 receptor (ADRB2) small molecule antagonists, cell-based qHTS assay (AID 1963592). Note: series mostly up to about 92 µM; nearly all actives have a fitted effect of over 50% in size. The method in brief:
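Cells (CHO, stable ADRB2 overexpression) incubated 18-20hr at 37C; compounds added from DMSO; agonist mix (1nM isoproterenol, 100uM IBMX, 25uM Ro-20-1724) added; 0.5hr RT; d2-cAMP and anti-cAMP-cryptate added; 1hr RT; 665/615 nm read.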

The target is the same in test [17]. As to the kind of experiment: Adrenergic beta2 receptor (ADRB2) small molecule agonists, cell-based qHTS assay (AID 1963593).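 Note: CHO cells stably overexpressing human ADRB2.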 The method in brief: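 CHO cells stably over-expressing ADRB2 were plated overnight at 37C, then dosed with compounds plus a stimulation mix containing 100uM IBMX and 25uM Ro-20-1724 for 0.5hr at room temperature. cAMP was measured by HTRF competition, 1hr.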

Test [18] has as its target D(2) dopamine receptor (Homo sapiens) (UniProt P14416). In words: Dopamine D2 receptor (DRD2) small molecule agonists, cell-based qHTS assay (AID 1963594). Note: nearly all actives have a fitted effect of over 35% in size. The method in brief: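 cAMP accumulation in DRD2-HEK293 cells measured by HTRF after 1 h detection; compounds added 10 min before NKH477 (200nM […]) forskolin-analogue stimulation, 30 min at room temperature, with Ro20-1724 present at 0.1 mM final.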

Test [19] in a line: p53 small molecule agonists, cell-based qHTS assay with rat liver microsomes: qHTS cell viability counter screen (AID 1963580). Note: nearly all actives have a fitted effect of over 45% in size. The method in brief:
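HCT-116 p53RE-bla, 4,000 cells/well, 5 h pre-incubation; cpd + rat liver microsomes 0.5 mg/mL + NADPH 0.5 mg/mL (final); 16 h, 37 C; CellTiter-Glo, 30 min RT; luminescence.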

Test [20] addresses D(2) dopamine receptor (Homo sapiens) (UniProt P14416). In words: Dopamine D2 receptor (DRD2) small molecule antagonists, cell-based qHTS assay (AID 1963595; active = well fitted inhibition curve with a large enough effect in the signal ratio in the repeat runs, with a control signal flat; the % refers to the signal ratio). The method in brief:
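Stable D2 receptor HEK293 line, 24 h after seeding. Compound preincubated 10 min, then quinpirole (12 nM) with forskolin analogue NKH477 (200 nM), 30 min, room temperature. Detection by time-resolved FRET of cAMP.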

Sequence of KiSS-1 receptor (Homo sapiens) (Q969F8 whole entry, looked up): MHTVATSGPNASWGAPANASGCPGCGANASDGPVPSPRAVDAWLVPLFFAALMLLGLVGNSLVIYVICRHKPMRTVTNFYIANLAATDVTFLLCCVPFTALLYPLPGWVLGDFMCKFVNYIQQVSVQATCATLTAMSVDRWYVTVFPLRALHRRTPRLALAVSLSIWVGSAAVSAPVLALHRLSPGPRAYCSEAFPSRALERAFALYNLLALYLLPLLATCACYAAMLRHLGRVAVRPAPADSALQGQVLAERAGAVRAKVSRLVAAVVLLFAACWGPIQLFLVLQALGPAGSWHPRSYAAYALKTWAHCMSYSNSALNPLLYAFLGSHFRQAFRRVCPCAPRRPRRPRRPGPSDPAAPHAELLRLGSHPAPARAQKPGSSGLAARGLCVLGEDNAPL
Sequence of Muscarinic acetylcholine receptor M1 (Homo sapiens) (P11229 whole entry, looked up): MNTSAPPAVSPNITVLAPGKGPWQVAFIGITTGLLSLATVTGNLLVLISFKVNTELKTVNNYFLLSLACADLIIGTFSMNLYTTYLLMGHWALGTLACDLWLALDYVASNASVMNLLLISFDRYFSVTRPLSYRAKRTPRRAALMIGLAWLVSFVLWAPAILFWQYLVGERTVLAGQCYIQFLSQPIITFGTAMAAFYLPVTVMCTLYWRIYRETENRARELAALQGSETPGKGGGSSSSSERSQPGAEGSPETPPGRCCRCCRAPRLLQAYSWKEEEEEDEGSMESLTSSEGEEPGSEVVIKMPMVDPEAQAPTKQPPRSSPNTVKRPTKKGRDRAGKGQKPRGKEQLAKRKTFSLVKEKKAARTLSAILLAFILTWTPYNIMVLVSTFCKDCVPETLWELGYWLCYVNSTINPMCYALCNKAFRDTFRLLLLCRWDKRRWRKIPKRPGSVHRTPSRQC
Sequence of Beta-2 adrenergic receptor (Homo sapiens) (P07550 whole entry, looked up): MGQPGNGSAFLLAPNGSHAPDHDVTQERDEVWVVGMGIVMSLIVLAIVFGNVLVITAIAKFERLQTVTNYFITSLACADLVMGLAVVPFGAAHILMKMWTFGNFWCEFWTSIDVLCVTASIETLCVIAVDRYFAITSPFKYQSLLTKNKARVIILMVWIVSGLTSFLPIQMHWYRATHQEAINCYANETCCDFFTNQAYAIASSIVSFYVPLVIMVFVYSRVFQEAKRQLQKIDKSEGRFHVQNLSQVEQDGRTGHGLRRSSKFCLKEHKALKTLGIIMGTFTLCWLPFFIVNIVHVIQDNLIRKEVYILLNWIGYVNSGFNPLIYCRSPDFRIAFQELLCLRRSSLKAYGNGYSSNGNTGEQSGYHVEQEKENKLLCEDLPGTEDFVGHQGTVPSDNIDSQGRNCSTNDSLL
Sequence of D(2) dopamine receptor (Homo sapiens) (P14416 whole entry, looked up): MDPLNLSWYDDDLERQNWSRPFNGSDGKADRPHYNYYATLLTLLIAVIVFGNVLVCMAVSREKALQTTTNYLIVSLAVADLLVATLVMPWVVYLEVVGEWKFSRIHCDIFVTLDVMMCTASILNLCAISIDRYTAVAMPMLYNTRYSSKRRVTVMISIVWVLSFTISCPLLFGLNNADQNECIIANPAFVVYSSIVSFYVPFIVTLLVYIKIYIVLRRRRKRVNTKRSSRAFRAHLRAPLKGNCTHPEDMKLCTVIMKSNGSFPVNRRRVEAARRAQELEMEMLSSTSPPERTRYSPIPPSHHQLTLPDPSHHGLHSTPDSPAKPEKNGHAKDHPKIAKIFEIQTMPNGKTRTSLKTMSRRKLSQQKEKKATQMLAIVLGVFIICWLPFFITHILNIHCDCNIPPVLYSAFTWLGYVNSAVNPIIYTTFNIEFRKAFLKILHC

Turning to `O=c1n(Cl)c(=O)n(Cl)c(=O)n1Cl`, the Potency result in [1], in test [2], in [3], in [4], in test [5] and in test [6] was “inactive” in each case. Further, the Potency entry in test [7], in [8], in test [9], in test [10], in test [11] and in test [12] was “inactive” each time. The Potency result in test [13], in test [14], in [15], in [16], in test [17] and in test [18] was “inactive” each time.
On to `FC(Cl)(Cl)Cl`, for which the Potency result in [1], in [2], in [3], in test [4], in [5] and in test [6] was “inactive” each time. Besides, the Potency entry in test [7], in [19], in [8], in [9], in test [10] and in test [11] was “inactive” throughout. Further, the Potency entry in [12], in test [13], in [14], in [15], in [16] and in [18] was “inactive” throughout. In [20], the Potency entry is “inactive”.
As to `O=C/C=C/c1ccccc1`, the Potency entry in test [1], in test [2], in test [3], in test [4], in [5] and in test [6] was “inactive” each time. Also, the Potency result in [7], in [19], in test [8], in test [9], in test [14] and in [15] was “inactive” each time. The Potency entry in test [16], in [18] and in test [20] was “inactive” in each case.
Turning to `Cc1cc(-c2cc(C)c(N)c(C)c2)cc(C)c1N`, the Potency result in test [1], in test [2], in test [3], in test [4], in [5] and in test [6] was “inactive” each time. The Potency result in [7], in test [19], in test [8], in [9], in [11] and in [13] was “inactive” in each case. The Potency entry in test [14] and in [15] was “inactive” each time. For the same compound, the Potency in test [12] was 2.11 µM (active) and inactive.
Regarding `OC(Cc1ccccc1Cl)(Cn1cncn1)C1(Cl)CC1` (centres undefined), the Potency result in [1], in test [2], in test [3], in [4], in test [5] and in [6] was “inactive” in each case. Besides, the Potency entry in test [7], in [19], in test [8], in [9], in [10] and in test [11] was “inactive” in each case. In addition, the Potency result in test [12], in test [14], in test [15], in test [16], in [18] and in test [20] was “inactive” in each case.
On to `Clc1ccc(C(c2ccccc2Cl)C(Cl)(Cl)Cl)cc1` (centres undefined), for which the Potency in test [1] is 43.5 µM (active). In addition, the Potency entry in test [2], in test [3], in test [4], in [5], in [6] and in test [7] was “inactive” each time. Also, the Potency entry in test [19], in [8], in test [10], in test [11], in test [12] and in test [13] was “inactive” throughout. Further, the Potency result in test [15], in test [16], in [18] and in test [20] was “inactive” in each case.
With `CCCCOC(=O)COC(=O)c1ccccc1C(=O)OCCCC`, the Potency entry in test [1], in [2], in [3], in test [4], in [5] and in test [6] was “inactive” each time. Also, the Potency entry in test [7], in test [19], in test [8], in test [9], in [11] and in test [12] was “inactive” in each case. The Potency result in [13], in [14], in test [15], in test [16], in test [18] and in test [20] was “inactive” in each case.
On to `O=NN1CCOCC1`, for which the Potency entry in test [1], in test [2], in test [3], in [4], in test [5] and in test [6] was “inactive” in each case. Further, the Potency result in [7], in test [19], in test [8], in test [9], in [10] and in [11] was “inactive” in each case. For the same compound, the Potency entry in test [12], in test [13], in test [14], in [15], in test [16] and in [18] was “inactive” each time. Also, the Potency result in test [20] was “inactive”.

The values above are taken from PubChem BioAssay (Tox21).
